Shown are actives, neighbours in structure and some others; about 2.9% of the full set was active somewhere.
TSHR antagonist – antagonists of human thyroid stimulating hormone receptor; P16473; TSHR-expressing cells, TSH-stimulated cAMP HTRF, 2 h; stronger effect = lower value; activity change, negative = inhibition, % at 11.5 µM; hit rate 0.2% among 330,000;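 active = activity change below a set negative limit, meaning inhibition stronger than a set level, cut at about -70% in these data; inconclusive = activity change between two set negative limits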; also: % is scaled to controls: 0 for no effect and ±100 for the full control effect
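TSHR-expressing cells were treated with compounds, then stimulated with TSH at EC80 (4nM final) for 2 hours at 37 deg C. Cellular cAMP was measured by HTRF competition between lysate cAMP and cAMP-d2 for a cryptate-labelled anti-cAMP antibody.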
B2AR arrestin – beta2AR (human) beta-arrestin recruitment activity. beta-arrestin recruitment to beta2AR, cell-based reporter. Potency, µM (highest dose often 46.1 µM), inactives show at the top dose activation, hits mostly activators. hit rate 0.02% among 330,000. AID 492947; active = well fitted activation curve with a large enough effect; inconclusive = small, poorly fitted or top-dose-only effect;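 also: potency is read from the fitted curve at half-maximal effect; 0% = DMSO controls and full agonism = EC100 isoproterenol or metaproterenol; nearly all actives have a fitted effect of over 65% in size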
Target sequence (P07550 whole entry, looked up): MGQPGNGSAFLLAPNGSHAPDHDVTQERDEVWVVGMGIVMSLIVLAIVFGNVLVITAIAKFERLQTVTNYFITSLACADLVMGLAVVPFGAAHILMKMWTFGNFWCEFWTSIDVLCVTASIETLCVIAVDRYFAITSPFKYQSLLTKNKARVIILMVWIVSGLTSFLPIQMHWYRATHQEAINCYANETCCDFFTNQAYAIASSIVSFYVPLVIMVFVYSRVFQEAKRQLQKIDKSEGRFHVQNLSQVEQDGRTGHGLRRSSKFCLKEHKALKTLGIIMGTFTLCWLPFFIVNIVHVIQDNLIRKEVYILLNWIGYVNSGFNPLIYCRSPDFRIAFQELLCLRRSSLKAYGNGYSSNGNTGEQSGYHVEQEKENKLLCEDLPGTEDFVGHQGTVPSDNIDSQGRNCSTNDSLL
DRD3 agonist – activates the human D3 dopamine receptor; D3R DiscoveRx beta-arrestin cells, luminescence, 90 min; max activation, %; hit rate 0.58% among 410,000; AID 652048; in the data active = max activation above about 30%; also: 0% is about no effect
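Agonist-mode cell screen: cells plated at 1500/well and incubated overnight at 37 °C, then exposed to library compounds for 90 min at 37 °C. Detection reagent was added for 30–60 min at room temperature, and luminescence was read.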
D3 antag – antagonists of human D3 dopamine receptor; AID 652054; max response, negative = inhibition, %; D3R cells, DiscoveRx beta-arrestin luminescence, antagonist mode; stronger effect = lower value; hit rate 2.5% among 360,000; in the data active = max response below about -50%; inconclusive = no clear call, values can overlap the other calls; also: % is scaled to controls: 0 for no effect and ±100 for the full control effect
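Cells plated overnight at 1500 cells/well, then exposed to library compounds with dopamine controls for 90 minutes at 37 degrees C. DiscoveRx reagent added for 30–60 minutes at room temperature; luminescence read, quantitative HTS format.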
Active calls of the source: *; ? = inconclusive; nt = no result given.

SMILES	TSHR antagonist	B2AR arrestin	DRD3 agonist	D3 antag
COc1ccc(C(=O)NCCN2CCCC2)cc1	1	0%	-11	-54*
O=C(O)CCCN1C(=O)/C(=C/c2ccc(-c3nc4ccccc4s3)o2)SC1=S	-3	0%	-1	-82*
O=C(NCc1ccccc1C(F)(F)F)c1cccc2c1C(=O)c1ccc(N3CCOCC3)cc1S2(=O)=O	-1	0%	38*	73
Clc1ccc(OCCNCCc2ccccc2)cc1	6	0%	11	-59*
CC(=O)Oc1ccc2c(c1)C(=O)c1ccccc1CO2	6	0%	-12	?
CCOC(=O)N1CCN(CC(O)c2ccc3c(c2)CCN3)CC1 (stereo not given)	19	-1%	-1	-4
CCc1nn(C(C)C(=O)NCCN2CCN(c3cccc(C)c3C)CC2)c(=O)c2cc3occc3n12 (stereo not given)	-2	0%	-9	-59*
CN(CCCNC(=O)c1cccn2c(=O)c3ccccc3nc12)Cc1ccccc1	2	-1%	-57	-56*
Nc1sc(-c2ccccc2)cc1C(=O)O	7	0%	nt	nt
O=C(/C(=N\Nc1ccc([N+](=O)[O-])cc1)Sc1nnnn1-c1ccccc1)c1ccccc1	-43	-1%	-13	-82*
C=CCc1cc(Cl)ccc1OCCOCCN(C)C	11	0%	-20	-25
Cc1ccc(S(=O)(=O)N2[C@@H](c3ccccc3)C(C(=O)O)=CC[C@H]2c2ccc(Cl)c(Cl)c2)cc1	-11	0%	-28	-21
CCN(CC)C(=S)SSC(=S)N(CC)CC	-21	0.65µM*	-33	-26
COc1ccc(C(CNC(=O)c2cccc(NS(=O)(=O)c3ccc(Br)cc3)c2)N(C)C)cc1 (stereo not given)	6	0%	-29	-78*
O=C(CCCN1CCC(O)(c2cccc(C(F)(F)F)c2)CC1)c1ccc(F)cc1	-20	0%	0	-61*
CNC(=S)NC1CC2CCC(C1)N2Cc1ccccc1 (stereo not given)	5	0%	-35	-81*
COc1ccc(S(=O)(=O)Nc2ccc3c(c2)sc(=O)n3C)cc1Cl	nt	nt	-4	nt
CN(C(=O)CSc1nncn1-c1ccccc1)C1CCS(=O)(=O)C1 (stereo not given)	13	0%	-2	-54*
CCOc1ccccc1NC(=O)Cn1c(=O)n(Cc2ccccc2)c(=O)c2c(C)c(C)sc21	nt	nt	-10	nt
Cc1cc2nc(-c3ccco3)c(CC(C)(C)C)n2c(C)c1Br	nt	nt	1	0
CC(NC(=O)c1ccc(F)cc1)c1nc2ccccc2[nH]1 (stereo not given)	nt	nt	-14	nt
COc1cccc(CNc2nc3ccccc3n2CCN2CCCCC2)c1OC	9	7%	-15	-67*
CC(=NNC(=S)N1CCCC1)c1ccccn1	nt	nt	-9	-7
CCOc1cc(C(=O)Nc2ccc3c(c2)n(C)c(=O)c(=O)n3C)cc(OCC)c1OCC	nt	nt	-1	nt
COc1ccc(-c2nn(C)c3sc(C(=O)N4CCN(c5ccccc5F)CC4)cc23)cc1OC	nt	nt	18	nt
SMILES	TSHR antagonist	B2AR arrestin	DRD3 agonist	D3 antag
Brc1ccc2c(c1)CN1CCCC1=N2	-4	-1%	-7	-50*
CC1CCC(=NNC(=O)c2ccccc2-n2cccc2)CC1 (stereo not given)	4	0%	-7	5
Cc1ccc2nc(-c3cccc(N)c3)oc2c1	-5	0%	5	9
O=C(CN1CCCCC1)Nc1ccc(S(=O)(=O)N2CCCCCC2)cc1	-5	0%	-1	-19
Cc1noc2ncnc(N3CCN(c4ccccc4F)CC3)c12	nt	nt	-1	nt
COC(=O)c1c(SCC(=O)Nc2ccccc2OC)[nH]c2ccccc2c1=O	nt	nt	-3	nt
CSCCCN1CCC(n2nccc2NC(=O)CCCc2ccccc2)CC1	14	0%	-47	-50*
CCCN1C(=O)/C(=C/c2ccc(C)s2)SC1=Nc1ccc(OC)cc1	1	0%	-10	-27
Cc1cc(=O)n2[nH]c(=O)c(N=Nc3ccccc3)c2[nH]1	-23	0%	-4	-84*
CCN1C(=O)c2ccccc2S(=O)c2ccc(C(=O)N3CCN(c4ccc(F)cc4)CC3)cc21 (stereo not given)	nt	nt	1	nt
O=C(N/N=C/c1ccccn1)c1[nH]c2ccc([N+](=O)[O-])cc2c1-c1ccccc1	-15	-1%	-8	-60*

High-throughput results deposited in PubChem BioAssay by National Center for Advancing Translational Sciences (NCATS).
